Experimental findings from PubChem BioAssay AID2242 (National Center for Advancing Translational Sciences (NCATS), 2010) are described below.

The campaign covered roughly 200,000 compounds. About 720 (0.36%) were called active. Roughly 8% stayed inconclusive and do not appear here. Calls come from the whole dose curve; as a rule, active = well fitted activation curve with a large enough effect; inconclusive = small, poorly fitted or top-dose-only effect, or effect the other way, or another doubt; inactive = flat fitted curve, though single readings scatter. Some of the results follow.
Potency is the fitted concentration of half-maximal effect.

In this test the target is Lysosomal alpha-glucosidase (Homo sapiens) (UniProt P10253). Put plainly: qHTS Assay for Activators of Human alpha-Glucosidase as a Potential Chaperone Treatment of Pompe Disease. Note: nearly all actives have a fitted effect of over 80% in size. The note with it: purified enzyme, 4-MU-alpha-glucoside fluorescence, 20 min; series mostly up to 76.9 µM. From the text:
NIH Chemical Genomics Center [NCGC] NIH Molecular Libraries Probe Production centers Network [MLPCN] MLPCN Grant: 1R03MH084841-01 Assay Submitter (PI): Wei Zheng NCGC Assay Overview: Alpha-glucosidase is responsible for hydrolysis of terminal, non-reducing 1,4-linked alpha-D-glucose residues with release of alpha-D-glucose. It is a lysosomal hydrolase that is required for the degradation of a small percentage (1-3%) of cellular glycogen in human. Deficiency of this enzyme results in glycogen-storage disease type II (GSDII), also referred to as Pompe disease, an autosomal recessive disorder. Structurally normal glycogen is accumulated in lysosomes and cytoplasm in affected patients, primarily in muscle tissues. Excessive glycogen storage within lysosomes may interrupt normal functioning of other organelles and leads to cellular injury. In turn, this leads to enlargement and dysfunction of the entire organ involved (eg, cardiomyopathy and muscle weakness). It has reported that the improper folding and trafficking of alpha-glucosidase resulting from the genetic mutations may account for a significant number of Pompe patients. […] We optimized this alpha-glucosidase assay in 1536-well plate format for identifying the novel small molecule inhibitors with the structures other than the sugar analogs in order to develop the new pharmacological chaperones, but are also able to detect potential activators. In conjunction with assays against alpha-galactosidase (AID 1467), fluorogenic false positive compounds can be identified.
NCGC Assay Protocol Summary: This is a fluorogenic enzyme assay with 4-methylumbelliferyl-alpha-D-[…] as the substrate and human alpha-glucosidase as the enzyme preparation. Upon the hydrolysis of this fluorogenic substrate, the resulting product, 1. 4-methyllumbelliferone, can be excited at 365 nm and emits at 440 nm which can be detected by a standard fluorescence plate reader. Data were normalized to the controls for basal activity (without enzyme) and 100% activity (with enzyme). In the AC50 values were determined from concentration-response data modeled with the standard Hill equation. Assay buffer: 50 mM citric acid (titrated with potassium phosphate to pH 5.0), 0.005% Tween-20, pH 5.0. (pH 5.0 is an optimal condition for this enzyme assay) 1536-well assay protocol for the human alpha-glucosidase: (1) Add 2 ul/well of enzyme (4 nM final) (2) Add 23 nL compounds in DMSO solution. The final titration was 0.7 nM to 77 uM. (3) Add 1 ul of substrate (400 uM final) (4) Incubate at room temperature for 20 min. (5) Add 2 ul stop solution (1M NaOH and 1M Glycine mixture, pH 10) (6) Detect the assay plate in a ViewLux plate reader (PerkinElmer) with Ex=365 nm and Em=440nm. Keywords: Alpha-glucosidase, Pompe Disease, pharmacological chaperone, chaperone therapy, high throughput screening, alpha-glucosidase inhibitor, MLSMR, MLSCN, NIH Roadmap, qHTS and NCGC
Background: qHTS replaces the single test concentration by a dilution series.
With `CCOC(=O)c1cc2c(=O)n3ccccc3nc2n(CCOC)c1=NC(=O)c1ccncc1`, the Potency is 31.6 µM (active).

Consider `CCOC(=O)c1cc2c(=O)n3ccccc3nc2n(CCCOC)c1=NC(C)=O`, for which the Potency was 35.5 µM (active).

For the compound `COc1ccc2cc3cc(C(=O)NCc4cccnc4)oc3nc2c1`, the Potency was 31.6 µM (active). To `CC(=O)Nc1nc2ccc(-c3nc4ccccc4o3)cc2s1` belongs 25.1 µM (active). The figure for `C=CCn1c(N)c(C(=O)OCCC)c2nc3ccccc3nc21` is 35.5 µM (active); for `Cc1cc(=O)oc2cc3c(cc12)OCCN3` it is 35.5 µM (active); for `C=CCNc1oc(-c2cccc3ccccc23)nc1C#N` it is 31.6 µM (active).

Regarding `CC(C)CCn1c(N)c(S(=O)(=O)c2cccs2)c2nc3ccccc3nc21`, the Potency was 35.5 µM (active). To `Cc1cccc(N=c2oc3cc(O)ccc3cc2C(N)=O)c1` belongs 35.5 µM (active). For the compound `CCCc1cc(=O)oc2c(CN3CCOCC3)c(O)ccc12`, the Potency was 31.6 µM (active).

On to `O=c1[nH]cnc2nc(-c3ccccc3)c(-c3ccccc3)nc12`, for which the Potency is 35.5 µM (active). Take `CN(C)CCNc1oc(/C=C/c2ccccc2)nc1C#N`: the Potency is 35.5 µM (active).

As for `c1ccc(Cn2c(-c3ccco3)nc3nc4ccccc4nc32)cc1`, the Potency was 35.5 µM (active). To `Cc1cc(=O)oc2cc(OC(=O)c3cncc(Br)c3)ccc12` belongs 17.8 µM (active); to `C=CCn1cc(-c2ccccc2)cc(C#N)c1=O`, 35.5 µM (active); to `COC(=O)C1=CN(C)C=C(C(=O)OC)C1c1ccc(Cl)cc1Cl`, 25.1 µM (active). The figure for `Cc1cc(=O)oc2cc(OC(=O)c3nn(C(C)C)c(=O)c4ccccc34)ccc12` is 35.5 µM (active); for `CCc1c(C)c2ccc(O)c(CN(C)C)c2oc1=O` it is 35.5 µM (active). Turning to `CCN1c2ccccc2-c2nc3ccccc3n2C1c1cccs1` (centres undefined), the Potency was 35.5 µM (active).

`CCCN(CCC)CCCNC(=O)c1cc2cc3ccc(OC)cc3nc2o1`: the Potency was 28.2 µM (active). As to `COCCN(CCOC)C(=O)c1cc2c(=O)n3ccccc3nc2s1`, the Potency is 35.5 µM (active).

As for `COC(=O)Cc1cc(=O)oc2cc(O)ccc12`, the Potency was 35.5 µM (active).

Turning to `CCc1cc(=O)oc2c(CN3CCCC3)c(O)c(Cl)cc12`, the Potency was 39.8 µM (active). To `O=[N+]([O-])c1cccc(Nc2c3ccccc3nc3ccccc23)c1` belongs 28.2 µM (active). The figure for `CNC(=O)c1cc2ccc(OC)cc2oc1=O` is 28.2 µM (active).

Turning to `Cc1ccc(N(C)S(=O)(=O)c2cccc(C(=O)Oc3ccc4c(C)cc(=O)oc4c3)c2)cc1`, the Potency was 31.6 µM (active). The figure for `COc1ccccc1-c1cc(C(F)(F)F)c(C#N)c(=O)[nH]1` is 39.8 µM (active); for `CN1C(=O)c2ccccc2N(C)C1c1ccccc1Cl` (centres undefined) it is 39.8 µM (active); for `O=c1oc2c(CN3CCOCC3)c(O)c(Cl)cc2c2c1CCC2` it is 35.5 µM (active). To `CC1CN(c2oc(-c3cccs3)nc2C#N)CC(C)O1` (centres undefined) belongs 35.5 µM (active); to `CCOCCCn1c(=NC(C)=O)c(C#N)cc2c(=O)n3cccc(C)c3nc21`, 31.6 µM (active); to `Cc1ccc(S(=O)(=O)NC(CC(C)C)C(=O)Oc2ccc3c4c(c(=O)oc3c2)CCC4)cc1` (centres undefined), 35.5 µM (active). To `CC(=O)Nc1c(OC(C)=O)ccc2c(C)cc(=O)oc12` belongs 35.5 µM (active); to `Cc1cc(C(F)(F)F)c(C#N)c(=O)[nH]1`, 31.6 µM (active). As to `CCN1CCN(C(c2cc3cc4c(cc3[nH]c2=O)OCO4)c2nnnn2C(C)(C)CC)CC1` (centres undefined), the Potency was 39.8 µM (active). With `CCCCCn1c(N)c(C#N)c2nc3ccccc3nc21`, the Potency was 35.5 µM (active). Turning to `Cc1c(-c2cccc(NC(=O)c3cccs3)c2)nc2ncccn12`, the Potency was 31.6 µM (active). To `C=CCn1c(N)c(C(=O)OC(C)(C)C)c2nc3ccccc3nc21` belongs 35.5 µM (active); to `CN(C)S(=O)(=O)c1cccc(-c2cn3cccnc3n2)c1`, 39.8 µM (active); to `Cc1cccn2c(=O)c3cc(C#N)c(=O)n(CC4CCCO4)c3nc12` (centres undefined), 10 µM (active). To `Cc1ccc(-n2c(=O)c(C#N)cc3c(=O)n4cccc(C)c4nc32)cc1` belongs 10 µM (active); to `CCc1nnc(NC(=O)CSc2nc(C)c3c(c2C#N)CCCC3)s1`, 35.5 µM (active); to `CN1c2ccccc2-c2nc3ccccc3n2C1c1cccs1` (centres undefined), 35.5 µM (active). On to `CCC(=O)Nc1c(C#N)c2nc3ccccc3nc2n1-c1ccccc1C`, for which the Potency is 39.8 µM (active). The figure for `CCN1C=C(C(=O)OC)C(c2cccc(OC)c2OC)C(C(=O)OC)=C1` is 35.5 µM (active); for `Cc1cc(NC(C)C)n2c(nc3ccccc32)c1C#N` it is 35.5 µM (active).

As for `CCN1c2ccccc2-c2nc3ccccc3n2C1c1ccco1` (centres undefined), the Potency was 35.5 µM (active). Turning to `COc1ccc(F)cc1CN1CCN(c2cc(C)nc3c4c(C)cc(C)nc4nn23)CC1`, the Potency is 35.5 µM (active). To `c1ccc2c(NCC3CCCO3)nc(N3CCCCC3)nc2c1` (centres undefined) belongs 39.8 µM (active).
